Measurements taken from ChEMBL document CHEMBL1157539, “Thousands of chemical starting points for antimalarial lead identification” (Nature, 2010).

What was measured:
Format in all cases: functional
Plasmodium falciparum [1] = experiment: GSK_TCMDC: Inhibition of Plasmodium falciparum 3D7 in whole red blood cells, using parasite LDH activity as an index of growth. Test compounds present at 2uM
Plasmodium falciparum [2] = experiment: GSK_TCMDC: Inhibition of Plasmodium falciparum Dd2 in whole red blood cells, using parasite LDH activity as an index of growth. Test compounds present at 2uM
HepG2 = experiment: GSK_TCMDC: Percent inhibition of human HepG2 cell line. Test compounds present at 10uM.

SMILES | Inhibition (Plasmodium falciparum [1]) [%] | Inhibition (Plasmodium falciparum [2]) [%] | Inhibition (HepG2) [%]
CSc1ccc2nccc(Nc3ccc(Oc4ccccc4)cc3)c2c1.Cl | 94 | 68 | 30
CCOC(=O)c1ccc(NC(=O)Nc2cccc(-c3ccc(-c4nc5cc(F)ccc5[nH]4)cc3)c2)cc1 | 100 | 97 | 40
COc1ccc(CNCC(C)(C)c2nc(-c3ccc(Cl)c(O)c3)c(-c3ccncc3)[nH]2)cc1.Cl | 100 | 99 | 76
O=C(O)C(F)(F)F.OCC1CCN(Cc2cccc(-c3ccc(-c4nc5cc(C(F)(F)F)ccc5[nH]4)cc3)c2)CC1 | 100 | 95 | 25
N#Cc1ccccc1N1CCN(C2CCC(NC(=O)c3n[nH]c4cc(C(F)(F)F)ccc34)CC2)CC1 (stereo not given) | 84 | 34 | 15
CC(=O)CC(=O)N1CCN(c2ccccc2)CC1 | 85 | 0 | 54
N#CCCn1nc(-c2ccc(Cl)cc2)c2c(c1=O)CCCC2 | 94 | 32 | 0
COc1ccc2nccc(N/N=C/c3ccc([N+](=O)[O-])cc3)c2c1 | 100 | 68 | 9
COc1ccc(CC(=O)NC2CCN(c3ccnc4cc(Cl)ccc34)C2)cc1.O=C(O)C(F)(F)F (stereo not given) | 100 | 88 | 0
COc1ccc2nccc([C@@H](O)CN3CCC(NCCOc4ccccc4[N+](=O)[O-])CC3)c2c1.O=C(O)C(=O)O | 100 | 98 | 4
